AGP1 TOR yeast = alters AGP1-GFP fluorescence in TOR pathway yeast screen. S. cerevisiae AGP1-GFP multiplex flow cytometry, 3 h; GFP as percent of DMSO wells. GFP response vs DMSO, % at 10 µM. actives 0.02% (n = 320,000). AID 2066;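 active means GFP response relative to DMSO above a set limit, near screen average plus 3 SD, cut at about 150% in these data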;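 further: median GFP channel fluorescence of the gated AGP1 strain per well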
MEP2 TOR yeast = yeast TOR pathway MEP2-GFP modulation; S. cerevisiae MEP2-GFP strain, flow cytometry GFP, 3 h; 100% = DMSO control level; GFP response vs DMSO, % at 10 µM; actives 0.51% (n = 330,000); AID 2016;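 active means GFP response versus DMSO above a set limit, roughly screen mean plus 3 SD, cut at about 180% in these data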;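 further: median GFP fluorescence of the barcode-gated MEP2-GFP cells per well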
CIT2-GFP yeast = yeast TOR pathway CIT2-GFP modulation. S. cerevisiae CIT2-GFP strain, flow cytometry, 3 h; 100 means same as DMSO wells. GFP response vs DMSO, % at 10 µM. actives 0.065% (n = 320,000). AID 2029;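 active means GFP response relative to DMSO above a set limit, near the screen mean plus 3 SD, cut at about 150% in these data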;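 further: ratio of well median GFP fluorescence to mean of DMSO wells on the plate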
LAP4-GFP MLPCN = yeast TOR pathway LAP4-GFP modulation; S. cerevisiae LAP4-GFP multiplex, flow cytometry GFP, 3 h; median GFP as percent of DMSO wells; GFP response vs DMSO, % at 10 µM; actives 0.34% (n = 320,000); AID 2023;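 active means GFP response vs DMSO above a set limit, about the screen mean plus 3 SD, cut at about 150% in these data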
RPL19A-GFP yeast = modulators of TOR pathway RPL19A-GFP in S. cerevisiae; actives 0.3% (n = 330,000); percent response vs DMSO, % at 10 µM; S. cerevisiae RPL19A-GFP strain, flow cytometry, 3 h; active compounds read low;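 active means percent response vs DMSO below 50%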;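 further: median channel GFP fluorescence of the barcoded RPL19A-GFP strain; ratio of sample median GFP to plate DMSO average so 100% = DMSO; lower means less RPL19A-GFP as with rapamycin TOR inhibition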
LAP4-GFP pick2 = yeast LAP4-GFP modulation, second cherry pick | shares compounds with LAP4-GFP MLPCN | S. cerevisiae LAP4-GFP strain, flow cytometry GFP, 3 h | GFP response vs DMSO, % at 10 µM | actives 20% (n = 590) | AID 2621;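 active means GFP signal as percent of the solvent control above about 150%, meaning raised reporter expression, limit read from the data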;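 further: ratio of well median GFP fluorescence to plate DMSO mean so 100% = DMSO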
MEP2 cherry2 = yeast MEP2-GFP modulation, second cherry pick | AID 2622 | actives 10% (n = 590) | GFP response vs DMSO, % at 10 µM | S. cerevisiae MEP2-GFP strain, flow cytometry GFP, 3 h | shares compounds with LAP4-GFP MLPCN;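 active means GFP signal above 150% of the solvent control wells, that is a rise of more than half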;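 further: median channel GFP fluorescence of all gated yeast cells per well; ratio of median GFP to plate DMSO average so 100% = DMSO level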
RPL19A GFP CP2 = yeast RPL19A-GFP TOR reporter modulation, second cherry pick; actives 3% (n = 590); shares compounds with LAP4-GFP MLPCN; S. cerevisiae RPL19A-GFP strain, flow cytometry GFP, 3 h; active compounds read low; 100% means same as DMSO wells; GFP response vs DMSO, % at 10 µM;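 active means under 65% GFP response relative to DMSO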;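 further: median GFP channel fluorescence per well over the all cells gate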
CIT2 GFP CP2 = reconfirmed modulator of CIT2-GFP TOR reporter in yeast; shares compounds with LAP4-GFP MLPCN; S. cerevisiae CIT2-GFP strain, flow cytometry GFP, 3 h; DMSO control wells read 100%; GFP response vs DMSO, % at 10 µM; actives 8% (n = 590); AID 2624;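 active means GFP response vs DMSO above about 150%, limit read from the data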;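 further: median green fluorescence per well over all gated yeast cells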
AGP1-GFP pick2 = reconfirmed modulator of AGP1-GFP TOR reporter in yeast | shares compounds with LAP4-GFP MLPCN | S. cerevisiae AGP1-GFP strain, flow cytometry GFP, 3 h | percent response vs DMSO, % at 10 µM | 590 tested, under 10 active | AID 2643;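 active means over 150 percent of DMSO response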;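 further: median GFP channel fluorescence over all cells without mother daughter split; sample median GFP divided by mean DMSO control so 100% equals DMSO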
Yeast autofluor = counter-screen for compound autofluorescence in yeast s288c cells | fluorescence change (kMESF span) at 33 µM | S. cerevisiae s288c, 520 nm autofluorescence, flow cytometry, 3 h; active compounds read high; zero means same as solvent-only cells | shares compounds with LAP4-GFP MLPCN | AID 2757 | 610 tested, under 10 active;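 active means fluorescence span over the dose series, or activity score, above about 33, limit read from the data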
Yeast autofl DR = TOR screen hit shows autofluorescence in yeast s288c; shares compounds with LAP4-GFP MLPCN; S. cerevisiae s288c parental, compound autofluorescence, flow cytometry, 3 h; fluorescence change (span) at 33 µM; 110 tested, under 10 active; AID 488829;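 active means fluorescence change span, or the activity score built from it, above 25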
TORC1 bypass = wildtype yeast growth loss with TORC1 bypass cells unaffected | S. cerevisiae BY4741 spot growth rating, 48-72 h; active compounds read low | growth rating (0-3) at 30 µM | 120 tested, under 10 active | shares compounds with LAP4-GFP MLPCN;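 active means growth rating at most 1 for wild type yeast while the TORC1 bypass strain still grows fully, rated 3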
An asterisk follows results filed as active; nt = no result shown; + = active, no number; [ ] = another dose, or the depositor's remark. In the library only some 0.93% were active in any assay of this set; here they are far more common.

SMILES	AGP1 TOR yeast	MEP2 TOR yeast	CIT2-GFP yeast	LAP4-GFP MLPCN	RPL19A-GFP yeast	LAP4-GFP pick2	MEP2 cherry2	RPL19A GFP CP2	CIT2 GFP CP2	AGP1-GFP pick2	Yeast autofluor	others
COc1ccc(C2=NOC(Cn3nc(C(=O)NCc4ccco4)cc3-c3ccccc3)C2)cc1 (stereo not given)	102	100	91	100	96	nt	nt	nt	nt	nt	nt
O=C1N(c2ccccc2C(F)(F)F)OC1(Cc1ccccc1)c1ccccc1 (stereo not given)	97	99	101	94	96	112	106	109	112	103	0
O=C1c2sc3nc4ccccc4n3c2C(=O)N1c1ccccc1Cl	81	99	84	192*	66	138	158*	75	104	81	1.9
O=c1[nH]ncn1-c1ccccc1C(F)(F)F	105	103	104	91	103	nt	nt	nt	nt	nt	nt
Cc1ccc(/C=N/Nc2ncc(Cl)cc2Cl)s1	86	118	91	298*	81	nt	nt	nt	nt	nt	0.41
O=C1OC(c2ccc(F)cc2)=C/C1=C\c1ccc([N+](=O)[O-])o1	99	647*[may fluoresce green]	217*[may fluoresce green]	291*[may fluoresce green]	136	667*	+	192	991*	174*	nt
O=Cc1ccc(-c2ccc(Cl)cc2Cl)[nH]1	88	108	71	93	110	nt	nt	nt	nt	nt	nt
Cc1ccc(C)c(/C=C/C(=O)c2ccccc(=O)c2O)c1	67	96	72	135	91	145	168*	78	152*	82	14
CC1CCN(C(=O)c2ccc(S(=O)(=O)NCc3ccco3)cc2)CC1	96	97	95	99	94	nt	nt	nt	nt	nt	nt
O=C(O)c1ccccc1SC1CC(=O)N(c2ccc3c(c2)OCO3)C1=O (stereo not given)	101	89	85	151*	100	nt	nt	nt	nt	nt	0
O=C(Nc1nc(-c2ccccn2)cs1)c1cc2ccccc2o1	17	122	108	155*	73	nt	nt	nt	nt	nt	1.5	Yeast autofl DR=1.3;TORC1 bypass=3
CCC1CSC(=Nc2ccc(C)cc2)N1C(=O)CN1C(=O)NC2(CCCC2)C1=O (stereo not given)	91	104	95	88	99	nt	nt	nt	nt	nt	nt
CN(C)c1ccc(S(=O)(=O)NCC(=O)OCC(=O)Nc2cc(Cl)cc(Cl)c2)cc1[N+](=O)[O-]	93	102	100	91	100	nt	nt	nt	nt	nt	nt
CCOc1ccc(Nc2nc(NC)nc(N)c2[N+](=O)[O-])cc1	nt	nt	nt	nt	nt	nt	nt	nt	nt	nt	nt	Yeast autofl DR=0.05;TORC1 bypass=3
O=[N+]([O-])c1ccc(N=Nc2c(Cl)cc(O)cc2Cl)cc1	81	107	84	278*	96	nt	nt	nt	nt	nt	0.82
COC(=O)c1ccccc1NC(=O)c1cc(-c2cccs2)on1	97	98	98	107	97	nt	nt	nt	nt	nt	nt
CCOC(=O)c1sc(Nc2ccccc2Cl)nc1C	73	168	82	109	52	99	98	100	94	95	nt
O=C(Nc1ccc(NC(=O)c2ccco2)cc1)c1ccco1	91	87	97	76	99	nt	nt	nt	nt	nt	nt
COc1cccc(N2CCN(c3ccc4nnc(CCC(=O)Nc5ccc(C)cn5)n4n3)CC2)c1	22	136	108	98	60	96	98	98	103	100	nt
Cc1ccc(C(=O)OCC(=O)Nc2ccc(F)c(Cl)c2)o1	92	97	89	100	95	nt	nt	nt	nt	nt	nt
CCc1nc(N2CCN(C(=O)CCl)CC2)c2c3c(sc2n1)CC(C)CC3 (stereo not given)	100	104	97	101	100	nt	nt	nt	nt	nt	nt
Cc1cccc(Nc2nc(-c3ccccn3)cs2)n1	68	99	80	173*	68	nt	nt	nt	nt	nt	1
CNc1nc(N)c([N+](=O)[O-])c(Nc2ccc(Cl)cc2)n1	nt	nt	nt	nt	nt	nt	nt	nt	nt	nt	nt	Yeast autofl DR=0.05;TORC1 bypass=3
CC(=O)N(C1=C(Cl)C(=O)c2ccccc2C1=O)C1CCCCC1	8	69	68	45	8.2*	nt	nt	nt	nt	nt	7.1
Cc1cccc(NC(=O)Cc2ccc(-c3ccccc3)cc2)n1	96	96	81	100	101	nt	nt	nt	nt	nt	nt
SMILES	AGP1 TOR yeast	MEP2 TOR yeast	CIT2-GFP yeast	LAP4-GFP MLPCN	RPL19A-GFP yeast	LAP4-GFP pick2	MEP2 cherry2	RPL19A GFP CP2	CIT2 GFP CP2	AGP1-GFP pick2	Yeast autofluor	others
Cc1cc(NC(=O)c2cccnc2Cl)ccc1NC(=O)c1cc2ccccc2o1	97	100	103	90	105	nt	nt	nt	nt	nt	0.1
Oc1c(Br)cc(Br)cc1C=Nc1cccnc1	60	88	87	148	61	125	123	70	131	94	nt
COc1ccc(-c2nc3ccccc3c(=O)n2CCCN2CCOCC2)cc1	105	109	108	113	104	nt	nt	nt	nt	nt	nt
O=C(Nc1ccccc1Cl)C(Cl)C(=O)c1ccccc1 (stereo not given)	nt	nt	nt	nt	nt	110	98	104	111	99	nt
CC[C@]12CCCN3CCc4c(n(c5ccccc45)C(=O)C1)C32 (stereo not given in full)	89	93	84	167*	82	98	101	98	95	96	nt
Cc1ccc(NC(=O)COC(=O)COc2cccc3c2OC(C)(C)C3)cc1C	91	212*[may fluoresce green]	157*[may fluoresce green]	167*[may fluoresce green]	107	98	100	103	98	101	nt
Cc1cc(Nc2cc(Nc3ccccc3)nc(NCc3ccccc3)n2)n[nH]1	nt	nt	nt	nt	nt	nt	nt	nt	nt	nt	nt	TORC1 bypass=3
C=CCn1c(C)c(C(C)=O)c(N2CCOCC2)nc1=S	28	162	106	93	65	99	98	99	110	95	nt
Cc1ccc(C(=O)N2CCN(c3ccc([N+](=O)[O-])cc3)CC2)o1	89	101	92	95	100	nt	nt	nt	nt	nt	nt
